Source: PubChem BioAssay AID485344 (National Center for Advancing Translational Sciences (NCATS), 2010)
The campaign covered roughly 340,000 compounds. About 6,900 (2%) were called active. No stated cut-off is given here; in the data, active means inhibition above about 30%; inactive means below that, where a call was filed. Many of the other results were omitted from the sample, so actives are more common in it than they were.

molecular target: D(2) dopamine receptor (Homo sapiens) (UniProt P14416); test: HTS Assay for Allosteric Antagonists of the Human D2 Dopamine Receptor: Primary Screen for Antagonists; conditions: HEK293 TREx D2 cells, calcium flux, dopamine EC80; at 10 µM; hits give high values; further: 0% is about no effect
Sequence (P14416 whole entry, looked up): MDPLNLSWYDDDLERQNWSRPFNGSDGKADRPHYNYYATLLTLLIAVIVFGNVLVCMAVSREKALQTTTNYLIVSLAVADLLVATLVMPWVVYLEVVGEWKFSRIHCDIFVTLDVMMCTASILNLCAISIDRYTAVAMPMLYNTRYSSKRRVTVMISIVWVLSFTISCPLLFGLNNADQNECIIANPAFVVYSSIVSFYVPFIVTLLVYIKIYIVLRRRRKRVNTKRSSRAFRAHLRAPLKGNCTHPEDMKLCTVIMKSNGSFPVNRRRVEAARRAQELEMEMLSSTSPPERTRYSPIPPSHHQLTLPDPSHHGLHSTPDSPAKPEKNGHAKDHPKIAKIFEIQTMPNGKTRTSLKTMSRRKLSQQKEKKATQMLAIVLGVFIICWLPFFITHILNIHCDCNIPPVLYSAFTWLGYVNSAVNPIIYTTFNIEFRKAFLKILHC
Procedure, shortened: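 Calcium mobilization kinetics were recorded at 1 s intervals in tetracycline-induced HEK293 T-REx D2 cells, first for 180 s after compound addition and then 180 s after EC80 dopamine.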

SMILES | inhibition
N#C[C@]1(S(=O)(=O)c2ccccc2)C[C@@H]2ON=C(c3cccc(Br)c3)[C@@H]2C1 | 41.5% (active)
O=[N+]([O-])c1ccc(N2CCN(CC(O)COc3ccccc3)CC2)cc1 (stereo unspecified) | -9.55% (inactive)
CCc1nnc(NC(=O)c2ccc(S(=O)(=O)NC3CCCCC3)cc2)s1 | -18.8% (inactive)
COc1ccc([C@H]2CC(=O)C=C(/C=C/c3ccccc3)C2)cc1 | 11.1% (inactive)
CC(=O)c1ccc(OCCCC(=O)Nc2ccc(C)c(S(=O)(=O)N3CCOCC3)c2)cc1 | 6.79% (inactive)
C=CCN(CC=C)CCOc1ccccc1[N+](=O)[O-] | 6.41% (inactive)
CCCN(CC1CC1)C(=S)NC(=O)c1ccccc1Br | 6.85% (inactive)
CC1CC(C)CN(CCOc2cccc3ccccc23)C1 (stereo unspecified) | 55.1% (active)
CC(OC(=O)Cc1ccc(F)cc1)C(=O)N1CCc2ccccc21 (stereo unspecified) | -8.93% (inactive)
CCOc1ccc(C(C)NC(=O)CN2C(=O)NC3(CCCCC3)C2=O)cc1OCC (stereo unspecified) | -2.35% (inactive)
Cc1ccc(OCCCCN2CCCCC2)c(Br)c1 | 73.5% (active)
CCN(CC(=O)Nc1ccccc1C(F)(F)F)C(=O)CSCc1c(C)noc1C | 1.97% (inactive)
Cc1ccc2cc(CCNC(=O)c3c(-c4ccccc4Cl)noc3C)c(=O)[nH]c2c1 | 34% (active)
O=C(CCc1ccccc1)Nc1ncc([N+](=O)[O-])s1 | -6.9% (inactive)
O=C(COC(=O)c1ncc(Cl)c(Cl)c1Cl)NCc1ccccc1 | 6.01% (inactive)
CCOc1ccccc1/C=c1\sc2nc(-c3ccco3)nn2c1=O | 33.5% (active)
Cc1cccc(NC(=O)C2CCCN(C(=O)NCc3ccccc3)C2)c1C (stereo unspecified) | -14.3% (inactive)
CN(CC(=O)Nc1ccc(F)c(F)c1F)C(=O)C1CC(=O)N(C2CCCC2)C1 (stereo unspecified) | -11.5% (inactive)
CCC(=O)c1ccc(OCC(=O)N(CC)CC2COc3ccccc3O2)cc1 (stereo unspecified) | -1.9% (inactive)
CC(OC(=O)CNC(=O)c1ccc(Cl)c([N+](=O)[O-])c1)C(=O)NCc1ccco1 (stereo unspecified) | 26.5% (inactive)
Cc1cccc(CN2CCC(CNC(=O)Nc3ccc(F)c(Cl)c3)CC2)c1 | -7.23% (inactive)
O=C(Cn1cc(-c2nnnn2-c2ccc(Cl)cc2)c(=O)c2ccccc21)c1ccccc1 | -5.55% (inactive)
O=[N+]([O-])c1ccccc1Nc1ccc(O)cc1 | 48.5% (active)

SMILES | inhibition
Cc1c(CN2CCCC(C(=O)c3cccc(Cl)c3)C2)c(=O)n(-c2ccccc2)n1C (stereo unspecified) | -0.0762% (inactive)
Cc1ccc(NC(=O)C(C)Sc2nnc(C3CC3)n2C2CC2)cc1S(=O)(=O)N1CCOCC1 (stereo unspecified) | 10% (inactive)
Cn1c(-c2ccc(F)cc2)cc2onc(-c3ccccc3Cl)c2c1=O | 8.07% (inactive)
O=C(Nc1ncccc1O)c1ccc(S(=O)(=O)N2CCCC2)cc1 | -6.12% (inactive)
CCCS(=O)(=O)N1CCCC(C(=O)N2CCN(c3ccccc3)CC2)C1 (stereo unspecified) | 6.48% (inactive)
O=C(C1CCN(Cc2ccc(Cl)cc2)CC1)N1CCN(Cc2ccc3c(c2)OCO3)CC1 | -7.43% (inactive)
CCCCSc1nc2ccccc2[nH]1 | 22.4% (inactive)
COc1ccc(CN2CCN(Cc3ccc(OC)c(OC)c3OC)CC2)cc1 | -16% (inactive)
O=C(Cn1[nH]c(=O)c2ccccc2c1=O)Nc1cccc(-c2nnc3n2CCCCC3)c1 | -20.7% (inactive)
O=C(CCNC(=O)c1ccccc1Cl)NCc1ccco1 | -26.5% (inactive)
COc1ccc(S(=O)(=O)NCC(c2ccc(C)cc2)N2CCN(C)CC2)cc1OC (stereo unspecified) | -15.8% (inactive)
Cc1ccc(CN2CCN(c3ncccn3)CC2)c(C)c1 | 80% (active)
CCN(C(=O)CSc1nc(N)cc(=O)[nH]1)C1CCS(=O)(=O)C1 (stereo unspecified) | 10.5% (inactive)
CN(c1cccc(NC(=O)Nc2ccc(Cl)cc2)c1)S(C)(=O)=O | 4.52% (inactive)
CC1(NC(=O)CCS(=O)(=O)c2ccc(Cl)cc2)CCS(=O)(=O)C1 (stereo unspecified) | 9.74% (inactive)
O=c1nc2s/c(=C\c3ccco3)c(=O)n2nc1Cc1ccccc1 | -1.5% (inactive)
CC(Sc1nnc(C2CC2)n1C1CC1)C(=O)Nc1ccc(C(N)=O)cc1 (stereo unspecified) | -13.1% (inactive)
CCN(CC(=O)NCc1cccs1)C(=O)/C=C/c1ccc(C)cc1 | 0.23% (inactive)
Cc1cccc(-n2c(Cc3cc(=O)[nH]c(=O)[nH]3)nnc2SCC(=O)Nc2cccc(C(F)(F)F)c2)c1 | 36.6% (active)
O=C(CN1C(=O)NC2(CCCCC2)C1=O)N1CCN(C(=O)c2cccs2)CC1 | -4.48% (inactive)
CC(C)c1ccc(OCC(O)Cn2cnc3ccccc32)cc1 (stereo unspecified) | 5.76% (inactive)
CCOc1ccc(CC(=O)NCCS(=O)(=O)N2CCN(c3ccccc3)CC2)cc1 | -11.3% (inactive)
N#CCc1ccc(OC(=O)c2cccnc2)cc1 | 0.882% (inactive)
